In PubChem BioAssay AID1851 (National Center for Advancing Translational Sciences (NCATS), 2009):
Several values for one entry are separate records, joined by “and”; a condition that tells them apart may be missing. Equal values may be shown once. Among all 16,000 compounds or so, about 5,100 (32%) were called active. Roughly 25% stayed inconclusive and do not appear here. The list shows a part of the results. A number with no mark means an inactive call. The call rests on the fitted dose curve; in most records, active means well fitted curve in the direction sought with a large enough effect; inconclusive means small, poorly fitted or top-dose-only effect, or effect the other way; inactive means no such curve, though single readings can be large or run the other way.

Molecular target: Cytochrome P450 3A4 (Homo sapiens) (UniProt P08684)
Sequence (P08684 whole entry, looked up): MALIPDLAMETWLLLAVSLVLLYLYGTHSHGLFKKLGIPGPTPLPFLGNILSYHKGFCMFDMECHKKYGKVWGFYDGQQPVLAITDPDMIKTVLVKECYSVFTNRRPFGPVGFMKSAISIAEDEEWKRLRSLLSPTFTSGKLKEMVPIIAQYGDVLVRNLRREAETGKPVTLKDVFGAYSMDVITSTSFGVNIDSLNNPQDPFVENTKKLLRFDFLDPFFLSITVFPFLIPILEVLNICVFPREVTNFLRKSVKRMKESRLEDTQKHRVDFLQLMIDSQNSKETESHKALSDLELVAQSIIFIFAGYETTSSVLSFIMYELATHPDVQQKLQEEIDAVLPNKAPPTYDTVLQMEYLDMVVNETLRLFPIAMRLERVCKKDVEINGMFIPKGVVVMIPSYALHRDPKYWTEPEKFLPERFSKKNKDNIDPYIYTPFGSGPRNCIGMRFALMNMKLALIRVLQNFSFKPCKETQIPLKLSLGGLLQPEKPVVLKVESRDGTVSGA
Experiment: Cytochrome panel assay with activity outcomes
Conditions: recombinant CYP, pro-luciferin dealkylation, luminescence, p450-cyp3a4; series mostly up to 57.1 µM
On the % scale 0 is the no-effect control and ±100 the full control effect.

Row | Compound | AC50 | activity, negative = inhibition
1 | Cc1cccc(NC(=O)c2cc(N3C(=O)CCC3=O)ccc2Cl)n1 | inactive | 
2 | CCOc1cc(C#N)c(NC(=O)c2cccnc2)cc1OCC | 12.6 µM (active) | 
3 | CS(=O)(=O)Nc1cccc(-c2ccc3ncnc(NCc4cccs4)c3c2)c1 | 3.16 µM (active) | 
4 | CCc1nn(C)c(-c2n[nH]c(=S)n2N)c1Cl | inactive | 
5 | Nc1ncnc2c1ncn2[C@H]1O[C@@H](C(=O)O)[C@@H](O)[C@H]1O |  | 0.186% [at 11.4 µM]
6 | Cn1c(=O)c2[nH]c(COCc3nc4c([nH]3)c(=O)n(C)c(=O)n4C)nc2n(C)c1=O |  | -0.524% [at 11.4 µM]
7 | CC1(C)S[C@@H]2[C@H](NC(=O)[C@@H](N)c3ccc(O)cc3)C(=O)N2[C@H]1C(=O)O |  | 9.74% [at 25.6 µM]
8 | CCCC1(C)Nc2ccccc2-c2nc3ccccc3n21 (configuration not stated) | 12.6 µM (active) | 
9 | COC(=O)c1[nH]c2cccc(OC)c2c1NC(=O)CN(C)CC1OCCO1 | inactive | 
10 | CCC(C)(C)NC(=O)c1ccc2c(c1)N(CC(=O)OC)C(=O)C(C)(C)O2 | inactive | 
11 | CCc1ccc(N/C(SCc2ccccc2C)=C(/C#N)C(=O)NCc2ccco2)cc1 | 6.31 µM (active) | 
12 | COn1c(SCc2cccc(Cl)c2)nc2ccccc2c1=O | inactive | 
13 | NNS(=O)(=O)c1cc(C(=O)O)cc(C(=O)O)c1 |  | -6.08% [at 11.4 µM]
14 | O=S(=O)(c1cnccc1N1CCN(/N=C/c2ccccc2)CC1)N1CCCCC1 | 0.891 µM (active) | 
15 | CNc1nc(-c2cccc(C#N)c2)nc2ccccc12 | 10 µM (active) | 
16 | Cc1ccc(C(=O)N(CN2CCCC2=O)c2ccccc2)cc1C | 12.6 µM (active) | 
17 | O=C(Nc1ccccc1)N1CCC2(CC1)CCN(C(=O)c1cnccn1)CC2 | inactive | 
18 | C=CCn1c(C(C)NC(=O)c2ccccc2)n[nH]c1=S (configuration not stated) |  | -3.87% [at 11.4 µM]
19 | CC(C)(C)NC[C@@H](O)c1ccc(O)c(CO)n1 |  | 2.12% [at 11.4 µM]
20 | CCOc1cc2c(C)cc(=O)oc2cc1Cl | inactive | 
21 | CN1CCC[C@@H](CC2c3ccccc3Sc3ccccc32)C1 |  | -7.59% [at 25.6 µM]
22 | O=C(CN1CCN(S(=O)(=O)c2ccc(Cl)cc2)CC1)Nc1ccc2c(c1)OCO2 | 1 µM (active) | 
23 | O=C(NCCO)c1cc2c(s1)CCC2 | inactive | 

Row | Compound | AC50 | activity, negative = inhibition
24 | CN1CCN(c2ncc3nc(-c4ccccc4)c(=O)n(Cc4ccc(F)cc4)c3n2)CC1 | inactive | 
25 | Cc1cccn2c(/C=N/OCc3ccc(F)cc3)c(-c3ccc(Cl)cc3)nc12 | inactive | 
26 | CC(CCc1ccccc1)NC(=O)C(=O)NCCO (configuration not stated) | inactive | 
27 | S=C(S)NCCN1CCNCC1 |  | -13.6% [at 11.4 µM]
28 | O=C(NCCc1c[nH]c2ccccc12)[C@H]1C[C@@H]1[C@H](NP(=O)(c1ccccc1)c1ccccc1)c1ccccc1 | 1.58 µM (active) | 
29 | COc1ccccc1C(c1nnnn1C(C)(C)C)N1CCN(Cc2ccncc2)CC1 (configuration not stated) | 3.16 µM (active) | 
30 | CC(Oc1ccccc1)C(=O)Nc1nc2c(s1)C(=O)CC(C)(C)C2 (configuration not stated) | inactive | 
31 | N#CCCn1c(=O)cnc2cnc(N3CCNCC3)nc21 | inactive | 
32 | C[C@H](C(=O)O)c1cccc(Oc2ccccc2)c1 |  | -0.468% [at 25.6 µM]
33 | O=C(SCc1cccc2ccccc12)c1ccc(Cl)cc1 |  | -17.6% [at 11.4 µM]
34 | O=C1N=C2SCCN2/C1=C\c1c(Cl)cccc1Cl | 10 µM (active) | 
35 | COc1cc(C)ccc1OCCOc1cc(C)ccc1Cl |  | 5.86% [at 2.29 µM]
36 | COc1cccc(-c2cc(NCc3cnc(C)cn3)ncn2)c1 | 25.1 µM (active) | 
37 | COc1ccc(OC)c2[nH]c(=O)c(CCNC(=O)COc3ccccc3)cc12 | 10 µM (active) | 
38 | CCn1c2ccccc2c2cc(NC(=O)C(C)Oc3ccc(OC)cc3)ccc21 (configuration not stated) | 6.31 µM (active) | 
39 | O=C1NC(c2cccc([N+](=O)[O-])c2)=CCN1c1ccccc1O | inactive | 
40 | Cc1cc(C)c(NC(=O)CS(=O)CC(=O)NCCCc2ccccc2)c(C)c1 (configuration not stated) | 3.55 µM (active) | 
41 | OC[C@@H](O)CN1CCN(c2ccccc2)CC1 |  | -9.47% [at 25.6 µM]
42 | COc1cc(C2C(C#N)=C(N)N(Nc3ccccc3)C3=C2C(=O)CC(C)(C)C3)ccc1OCc1cccc(F)c1 (configuration not stated) | 2.51 µM (active) | 
43 | O=C(Nc1ccccc1-c1nc2ccccc2[nH]1)c1ccc(S(=O)(=O)N2CCCCC2)cc1 |  | -23.2% [at 2.29 µM]
44 | CO[C@H]1COC(=O)[C@@H](CCSC)NC(=O)C/C=C\[C@@H](C)[C@H](OC)COC(=O)[C@@H](OCc2ccccc2)/C=C\[C@@H]1C |  | -27.8% [at 11.4 µM]
45 | Cc1ccccc1C(=O)N/N=C/c1ccncc1 | 7.08 µM (active) | 
46 | CS(=O)(=O)Nc1cccc(-c2nc(NCCN3CCOCC3)c3ccccc3n2)c1 | 15.8 µM (active) | 

Row | Compound | AC50 | activity, negative = inhibition
47 | COc1cc(CNCc2cccs2)ccc1OCC(=O)NC(C)(C)C | 4.47 µM (active) | 
48 | CCN(CC(=O)Nc1ccc2c(c1)OCCO2)C(=O)c1cccc(S(=O)(=O)N2CCOCC2)c1 |  | -20.1% [at 11.4 µM]
49 | Nc1nc(SCCc2ccccc2)c2[nH]cnc2n1 | 2.51 µM (active) | 
50 | O=C(c1cnccn1)N1CCC2(CC1)CN(c1ccncc1)C2 | inactive | 
51 | OCCSCc1cc(Cl)cc(Cl)c1O |  | -27.9% [at 11.4 µM]
52 | CCc1cccc(CC)c1NC(=O)CN(CC(=O)O)CC(=O)O |  | -4.16% [at 25.6 µM]
53 | COc1ccc(O[C@H]2C=C[C@@H](c3ccccc3)O[C@H]2COC(=O)CC/C(C)=N\OC[C@@H](O)[C@H]2O[C@H]3OC(C)(C)O[C@H]3[C@@H]2O)cc1 | 3.98 µM (active) | 
54 | CCCn1nnc(NC(=O)c2ccc(-c3cccc(Cl)c3)o2)n1 | 28.2 µM (active) | 
55 | N[C@H](C(=O)O)c1nn[nH]n1 | inactive | 
56 | NC(=NCCCCCCN=C(N)/N=C(\N)Nc1ccc(Cl)cc1)/N=C(\N)Nc1ccc(Cl)cc1 | inactive | 
57 | O=C1NCN(c2ccccc2)C12CCN(CCCC(c1ccc(F)cc1)c1ccc(F)cc1)CC2 | inactive | 
58 | Cc1onc(-c2c(F)cccc2Cl)c1C(=O)N[C@@H]1C(=O)N2[C@H]1SC(C)(C)[C@H]2C(=O)O |  | -13.2% [at 11.4 µM]
59 | NNC(=O)[C@@H](O)[C@H](O)[C@H](O)CO |  | 0.183% [at 11.4 µM]
60 | COc1ccccc1CN1CCC2(CC1)CCN(C(=O)c1cccn1C)CC2 | inactive | 
61 | O=C(O)[C@H]([C@H]1NCCS1)N1Cc2ccccc2C1 |  | -4.44% [at 11.4 µM]
62 | CC(C)N=c1scc(-c2ccco2)n1/N=C/c1ccc(O)c(O)c1 | 12.6 µM (active) | 
63 | CCc1nnc(NC(=O)C2CCN(C(=O)NC3CCCCC3)CC2)s1 | inactive | 
64 | COC(=O)c1ccccc1N/C=C1\CCc2c(c(C)nn2-c2ccccn2)C1=O | 14.1 µM (active) | 
65 | NCCC(=O)O | inactive | 
66 | Clc1ccc(CSc2ncnc3c2ncn3[C@@H]2CCCCO2)cc1 |  | 11.8% [at 11.4 µM]
67 | COCC(=O)N1CCC2(CC1)CCN(c1cccc(-c3ccccc3)c1)CC2 | inactive | 
68 | O=C(c1cnccn1)N1CCC[C@@]2(CCN(c3ccccn3)C2)C1 | 10 µM (active) | 
69 | Cc1ccc(NC(=O)CCN2C(=O)c3ccncc3C2=O)cc1 | 8.91 µM (active) | 

Row | Compound | AC50 | activity, negative = inhibition
70 | COc1ccc(NC(=O)N2CCCC2C(=O)Nc2ccccc2)cc1 (configuration not stated) | inactive | 
71 | CCc1cc2c(nc1CC)CCN(CC/C(C)=N/O[C@@H](C)c1cn([C@H](CO)Cc3ccccc3)nn1)C2 | 3.16 µM (active) and 3.98 µM (active) | 
72 | Cc1cccc(C)c1NC(=O)C[N+](C)(C)C | inactive | 
73 | NCc1ccc(C(=O)O)cc1 |  | -14.2% [at 11.4 µM]
74 | COc1cccc(Cn2c(=O)c(-c3cccs3)nc3cncnc32)c1 | 5.01 µM (active) | 
75 | c1ccc(CSc2nnc([C@@H]3CCCN3)o2)cc1 |  | -4.35% [at 11.4 µM]
76 | CNc1cc(CSC)nc(SCc2ccc(Cl)c(Cl)c2)n1 | 5.01 µM (active) | 
77 | COc1ccc2[nH]cc(CCNc3cc(-c4cccnc4)ncn3)c2c1 | 3.98 µM (active) | 
78 | CCN(CC)CCOC(=O)c1c(C)n(C)c2ccc(OC)cc12 | inactive | 
79 | COCc1nnc(NC(=O)c2ccc(S(=O)(=O)N3CCCCCC3)cc2)o1 | inactive | 
80 | Cc1noc(C)c1-c1cncnc1NCCN1CCOCC1 | 6.31 µM (active) | 
81 | Cc1ccc(NC(=O)c2cc(N3C(=O)C4CC=CCC4C3=O)ccc2N2CCOCC2)cc1Cl (configuration not stated) | 12.6 µM (active) | 
82 | CCCNC(=O)OC[C@H]1O[C@@H](CCO/N=C\[C@@H](NS(=O)(=O)c2ccc(C)cc2)[C@H](C)/C=C\CC(=O)OC)C=C[C@@H]1Oc1ccc(OC)cc1 | 3.16 µM (active) | 
83 | O=C(c1ccco1)N1CCC[C@@]2(CCN(c3ccncc3)C2)C1 | 1.26 µM (active) | 
84 | COCCNc1nc(-c2cccc(OC)c2)nc2ccccc12 | 5.01 µM (active) | 
85 | CC(C)CO/N=C1/[C@H]2O[C@@H]2[C@@H](O)[C@H]2[C@H]1CCn1c(=O)n(C)c(=O)n12 |  | -9.68% [at 11.4 µM]
86 | COc1ccc(CNc2ncnc3ccc(-c4ccccc4OC)cc23)c(OC)c1 | 2 µM (active) | 
87 | CCCCCCCCCCCCCCCCCCc1ccc(C(=O)/C=C\C(=O)O)cc1 | inactive | 
88 | Cc1nn(C(=O)c2ccco2)c(C)c1Sc1ccc(Br)cc1 | inactive | 
89 | CC1=C(C(N)=O)C(c2ccccn2)n2nc(SCc3ccccc3Cl)nc2N1 (configuration not stated) | 6.31 µM (active) | 
90 | CO[C@@H]1COC(=O)[C@H](C)NC(=O)C/C=C\[C@@H](C)[C@@H](NS(=O)(=O)c2ccc(C)cc2)COC(=O)C/C=C\[C@@H]1C |  | 5.93% [at 11.4 µM]
91 | COc1ccc(C(=O)Oc2cc(/C=N/NS(=O)(=O)c3ccc(C)cc3)ccc2OC)cc1 |  | -26% [at 2.29 µM]
92 | Nc1nc(SC/C=C\c2ccccc2)c2[nH]cnc2n1 | 2.51 µM (active) | 
